# A selection: hits, their analogues and other compounds. The true share with any hit is near 3.3%.
# RE007 growth inh: qHTS Assay for Inhibitors of the HIV-1 protein Vpr | S. pombe RE007 Vpr strain, BacTiter-Glo ATP luminescence, 24 h | Potency, µM (series often up to 92.2 µM), for inactives: at the top dose activity change, negative = less growth, hits mostly inhibitors | 360,000 tested, 0.21% active | AID 651644, 2012; active = well fitted falling curve with a large enough effect; inconclusive = small, poorly fitted or top-dose-only effect; inactive = no such curve, though single readings can be large or run the other way; also: potency is read from the fitted curve at half-maximal effect; % is scaled to controls: 0 for no effect and ±100 for the full control effect; nearly all actives have a fitted effect of over 50% in size
#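 Fission yeast RE007 carrying one integrated HIV-1 vpr copy, seeded at OD 0.01 in PMG+AL medium with 23 nL pinned compound. Grown 24 h at 30 degrees; viability read by BacTiter-Glo luminescence after 5 min.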
# SARS PLpro yeast-1: qHTS of Yeast-based Assay for SARS-CoV PLP. Potency, µM (doses to about 32.9 µM), without a hit: at the top dose activity, positive = growth rescue, actives largely listed as activators. S. cerevisiae expressing SARS-CoV PLpro, growth rescue. 330,000 tested, 0.19% active. AID 485353, 2010; calls by dose curve; also: potency is read from the fitted curve at half-maximal effect; 0% is about no effect; nearly all actives have a fitted effect of over 55% in size
# Tb PYK inh: qHTS of Trypanosoma Brucei Inhibitors. pyruvate kinase (Trypanosoma brucei), Q57TT1. TbPYK enzyme, Kinase-Glo Plus ATP luminescence, 45 min. Potency, µM (top dose mostly 76.8 µM), without a hit: top-dose activity, negative = inhibition, most hits filed as inhibitors. 410,000 tested, 0.12% active. AID 624173, 2012; also: potency is read from the fitted curve at half-maximal effect; % is scaled to controls: 0 for no effect and ±100 for the full control effect; nearly all actives have a fitted effect of over 50% in size
#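 Luminescent Kinase-Glo Plus end-point after 45 min room-temperature reaction of T. brucei pyruvate kinase started with 130 uM ADP (final). Buffer TEA 50 mM pH 7.2 with KCl, MgCl2, BSA, Tween-20; titration-based qHTS with fitted concentration-effect curves.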
# LmPK inh: qHTS Assay for Inhibitors of Leishmania Mexicana Pyruvate Kinase (LmPK); Q27686; purified LmPK, Kinase-Glo ATP luminescence, 1 h; Potency, µM (highest dose often 57.5 µM), inactives show top-dose activity change, negative = inhibition, actives largely listed as inhibitors; 290,000 tested, 0.37% active; AID 1721, 2009; also: potency is read from the fitted curve at half-maximal effect; % is scaled to controls: 0 for no effect and ±100 for the full control effect
# Target sequence (Q27686 whole entry, looked up): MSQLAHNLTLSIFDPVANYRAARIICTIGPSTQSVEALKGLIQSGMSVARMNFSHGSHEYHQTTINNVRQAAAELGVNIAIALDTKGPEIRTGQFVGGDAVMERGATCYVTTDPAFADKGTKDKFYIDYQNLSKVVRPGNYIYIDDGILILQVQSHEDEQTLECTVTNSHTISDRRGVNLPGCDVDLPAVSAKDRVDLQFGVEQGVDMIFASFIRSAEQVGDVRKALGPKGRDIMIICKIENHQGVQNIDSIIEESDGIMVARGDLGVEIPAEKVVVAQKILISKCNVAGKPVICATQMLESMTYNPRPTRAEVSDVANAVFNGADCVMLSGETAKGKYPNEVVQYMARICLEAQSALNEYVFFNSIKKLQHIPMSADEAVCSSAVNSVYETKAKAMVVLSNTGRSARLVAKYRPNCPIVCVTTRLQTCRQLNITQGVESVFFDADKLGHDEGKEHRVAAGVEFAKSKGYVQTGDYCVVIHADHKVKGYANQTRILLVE
#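 Screened at intermediate enzyme activity to detect both inhibitors and activators: LmPK at 0.1 nM, with a 0.5 nM enzyme column as activation reference. PEP 0.5 mM, ADP 0.1 mM; ATP detected by luminescence after 1 h.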
# Sm TGR block: qHTS Assay for the Inhibitors of Schistosoma Mansoni Peroxiredoxins; Schistosoma mansoni thioredoxin glutathione reductase (TGR), Q962Y6; purified TGR, DTNB reduction, TNB absorbance 405 nm; Potency, µM (highest dose often 114 µM), without a hit: top-dose activity change, negative = inhibition, most hits filed as inhibitors; 360,000 tested, 3% active; AID 485364, 2010; also: potency is read from the fitted curve at half-maximal effect; % is scaled to controls: 0 for no effect and ±100 for the full control effect; nearly all actives have a fitted effect of over 60% in size
#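 First, TGR (20 nM dispensed) and NADPH were mixed with compound. Second, a 15 min room-temperature incubation followed. Third, further NADPH and then DTNB were added to start the reaction. Finally, TNB absorbance was monitored kinetically.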
# NS1 inh: qHTS Assay for Inhibitors of Influenza NS1 Protein Function | Potency, µM (series often up to 46.1 µM), for inactives: at the top dose activity, positive = more growth | 270,000 tested, 0.4% active | AID 2326, 2010; calls by dose curve; also: potency is read from the fitted curve at half-maximal effect; actives are rising curves; nearly all actives have a fitted effect of over 50% in size
#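 Growth recovery, yeast-based: influenza A NS1 expressed in S. cerevisiae causes slow growth, and suppressors are detected by OD600. The parent strain without NS1 is used as positive control.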
# SARS PLpro yeast-2: qHTS of Yeast-based Assay for SARS-CoV PLP: Hit Validation. shares compounds with SARS PLpro yeast-1. yeast expressing SARS-CoV PLpro, growth phenotype rescue. calls only. 1,000 tested, 19% active. AID 652038, 2013; call rule not given here
# Active calls of the source: *; i = inactive; u = inconclusive; x = no result shown; + = active, no number; [ ] = dose if it differs, or a comment. Unless noted, calls follow the shape of the dose curve; as a rule, active = well fitted curve in the direction sought with a large enough effect; inconclusive = small, poorly fitted or top-dose-only effect, or another doubt; inactive = no such curve, though single readings can be large; an effect the other way counts as inactive or inconclusive.
SMILES,RE007 growth inh,SARS PLpro yeast-1,Tb PYK inh,LmPK inh,Sm TGR block,NS1 inh,SARS PLpro yeast-2
Cc1cccc(OCC(=O)Nc2ccc(S(=O)(=O)N3CCN(C)CC3)cc2)c1,1.7%,3.55µM*,0.4%,1.7%,0.6%,5.0%,i
COc1cc([N+](=O)[O-])cc(/C=N/NC(=O)C(C)Nc2cccc(C)c2)c1O (configuration not stated),-2.1%,u,-5.3%,5.1%,3.7%,-2.3%,u
CCc1ccc2occ(CC(=O)NCc3ccccc3)c2c1,x,x,-5.2%,x,-2.9%,x,x
CC(C)(C)c1ccc(C(=O)N/C(N)=N/c2nc3ccccc3o2)cc1,-9.7%,u,-16.1%,0.6%,4.8%,u,i
Cc1cccc(Oc2ccccc2NS(=O)(=O)c2ccc(CCC(=O)O)cc2)c1,9.9%,2.24µM*,-11.9%,x,-17.3%,x,i
Cc1ccc(NC(=S)NCc2ccc3c(c2)OCO3)cc1,-1.0%,u,-2.7%,2.5%,-12.3%,-4.8%,x
CCOC(=O)N1CCc2c(sc3c2c(=O)n(CCc2ccccc2)c(=O)n3Cc2cc(C)ccc2C)C1,x,x,-3.5%,x,-2.3%,x,x
COc1cc(C(=O)Nc2nnc(SCC(=O)NCC3CCCO3)s2)cc(OC)c1OC (configuration not stated),-4.7%,4.47µM*,1.0%,-5.9%,-8.9%,8.5%,i
Cc1ccccc1OCc1n[nH]c(=S)n1Cc1ccccc1,13.1%,u,u,-20.7%,-21.3%,2.4%,u
O=C(NCc1ccco1)c1ccccc1-c1ccccc1,5.5%,2.9%,-17.8%,1.1%,u,9.6%,x
COc1ccc(C(=O)N/N=C/c2sc3ccccc3c2O)cc1,u,2.82µM*,1.9%,-4.1%,-23.2%,-25.4%,i
COc1cc(-c2nc(C(N)=O)c3c(n2)n(-c2cccc(C)c2)c(=O)n3C)cc(OC)c1OC,x,x,2.5%,x,0.5%,x,x
Cc1ccc(-n2nc3c(N4CCC(C(=O)NCc5ccc(C)o5)CC4)nnc(C)c3c2C)cc1,-12.9%,u,-1.5%,2.2%,-20.0%,9.2%,i
CCCCN(c1ccccc1)S(=O)(=O)c1cc2c3c(c1)C(C)C(=O)N3CCC2 (configuration not stated),x,x,-6.7%,x,7.3%,x,x
O=C(Nc1cccc(F)c1)[C@H](CSCc1ccccc1)N1Cc2ccccc2C1=O,x,x,-12.1%,x,-8.1%,x,x
C=CCc1ccc(OCCn2cncn2)c(OC)c1,4.0%,u,2.7%,-1.1%,-5.2%,-14.4%,i
CN=C(NC)NCc1ccccc1,x,x,13.8%,x,x,x,x
O=C1c2ccccc2NC(c2ccc(-c3cccc([N+](=O)[O-])c3)o2)N1O (configuration not stated),13.7%,10µM*,-8.1%,-0.3%,u,u,+
COc1ccc(OC)c(NC(=O)c2nc3ccccc3s2)c1,-5.1%,0.9%,-0.7%,1.1%,-1.1%,x,x
COc1cc([N+](=O)[O-])cc(/C=N/NC(=O)c2ccc(C)nc2)c1O,8.5%,8.91µM*,-8.5%,2.0%,-19.2%,11.1%,u
COc1cccc(-c2nc(CS(=O)(=O)CC(=O)N3CCCCC3)c(C)o2)c1,9.4%,-1.3%,-12.7%,-0.2%,u,1.4%,x
O=C(c1cn(CCOc2ccc(Cl)cc2)c2ccccc12)C1CCCCC1,x,x,0.4%,x,1.1%,x,x
CN(C)CCN(c1ccccn1)c1ccccn1,x,x,x,x,x,-7.2%,x
CCNC(C)Cc1ccc2c(c1)OCO2 (configuration not stated),x,x,6.0%[157 µM],x,x,x,x
O=C(O)CSc1c(-c2ccccc2)c2cc(Cl)ccc2[nH]c1=O,2.3%,u,-12.8%,1.8%,-1.5%,26.8%,i
SMILES,RE007 growth inh,SARS PLpro yeast-1,Tb PYK inh,LmPK inh,Sm TGR block,NS1 inh,SARS PLpro yeast-2
CN1CCN(C(=O)Cn2c(-c3cccs3)cc3cc(Cl)ccc32)CC1,x,x,1.3%,x,-12.7%,x,x
O=C(COc1ccccc1)NCc1nnc2c3ccccc3c(-c3ccccc3)nn12,5.4%,x,3.8%,5.1%,-11.2%,4.5%,i
c1cc(-c2nc3ccccc3o2)nc(-c2nc3ccccc3o2)c1,x,x,x,x,x,1.6%,x
Cc1ccc(-c2cc(C(=O)NCc3cnn(C)c3C)c3cc(Br)ccc3n2)cc1,-2.8%,u,-2.3%,1.6%,-4.9%,8.4%,i
COc1ccc2cc(C(=O)N/N=C/c3sc4ccccc4c3O)ccc2c1,-1.0%,5.01µM*,-15.3%,-0.1%,2.8%,13.9%,+
O=C(N/N=C/c1sc2ccccc2c1O)c1ccccc1,44.7µM*,3.98µM*,-2.3%,-4.1%,-19.7%,-43.2%,i
Oc1c(C(Nc2cccc(C(F)(F)F)c2)c2ccncc2)ccc2cccnc12 (configuration not stated),-26.2%,u,116.9%,1.5%,35.5µM*,-6.5%,i
Cc1oc(-c2ccccc2Cl)nc1CS(=O)CC(=O)NCc1ccc(Cl)cc1 (configuration not stated),-24.7%,-12.2%,-0.8%,6.0%,-4.2%,26.3%,x
COC(=O)c1cc(C(=O)OC)cc(N2C(=O)CC(NNC(=O)c3ccccc3Cl)C2=O)c1 (configuration not stated),3.5%,1.8%,2.7%,-3.0%,-1.2%,11.7%,x
O=C(N/N=C/c1sc2ccccc2c1O)c1cccc2ccccc12,5.8%,2.82µM*,0.6%,-2.3%,-10.7%,9.3%,i
CCCOc1ccccc1C(=O)Nc1ccc(-c2nc3ccc(C)cc3s2)cc1,x,x,-1.7%,x,-4.9%,x,x
COC(=O)c1ccc(NC(=O)CC2C(=O)N(c3ccc(Cl)cc3)C(=O)N2Cc2ccco2)cc1 (configuration not stated),x,x,1.3%,x,-31.4%,x,x
Clc1ccc(-c2cn3cc(Br)ccc3n2)cc1Cl,-23.3%,13.5%,-5.4%,-13.2%,0.7%,-7.3%,x
CCCCn1c(SCC(=O)NCc2ccccc2)nc2ccc(N3CCOCC3)cc2c1=O,2.9%,2.4%,32.0%,3.1%,-9.5%,5.2%,x
CC(/C=N/Nc1nc(C)cc(C)n1)=C\c1ccc(C(C)C)cc1,-22.0%,11.2µM*,9.2%,4.0%,-6.8%,8.3%,+
O=C(Cn1nc(CNc2ccc(Cl)cc2)[n+]2c1CCCCC2)c1ccc(Br)cc1,2.6%,-28.1%,3.2%,1.8%,-9.6%,10.5%,x
CC(Nc1oc(-c2ccc(COc3ccccc3)o2)nc1C#N)c1ccccc1 (configuration not stated),x,x,-1.2%,x,-11.5%,x,x

# Bioassay records: PubChem BioAssay, National Center for Advancing Translational Sciences (NCATS)
